We go through 40 compounds from PubChem BioAssay.

Calls of active or inactive are those of the source. No rule for the calls is given here.

Chain of Pantothenate synthetase (Mycobacterium tuberculosis (strain ATCC 25618 / H37Rv)) (P9WIL5 whole entry, looked up): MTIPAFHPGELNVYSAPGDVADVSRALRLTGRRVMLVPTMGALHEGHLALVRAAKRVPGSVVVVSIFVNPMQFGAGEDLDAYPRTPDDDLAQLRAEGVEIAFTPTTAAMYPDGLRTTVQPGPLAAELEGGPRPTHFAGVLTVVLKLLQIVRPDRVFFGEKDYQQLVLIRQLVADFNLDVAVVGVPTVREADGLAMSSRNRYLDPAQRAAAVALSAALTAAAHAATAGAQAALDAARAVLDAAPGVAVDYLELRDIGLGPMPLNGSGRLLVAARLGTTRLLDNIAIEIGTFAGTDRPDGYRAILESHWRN

This experiment concerns the target Pantothenate synthetase (Mycobacterium tuberculosis (strain ATCC 25618 / H37Rv)) (UniProt P9WIL5). As to the kind of experiment: Recombinant Mtb pantothenate synthetase (PanC) inhibitors, coupled enzyme, confirmatory (AID 375).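 Also: 0% = full reaction with vehicle and 100% = no enzyme background.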 The following applies: coupled enzyme assay; at 10 µM, hits give high values.
On to `Cc1cc(NCCN(C)C)n2nc(-c3cccs3)cc2n1`, for which the inhibition (in general, the drop in the measured response relative to a control, in per cent) is 0% (inactive). With `CCn1cc(C(=O)NCCC2=CCCCC2)c(=O)c2cc(S(=O)(=O)N(C)C)ccc21`, the inhibition was 0% (inactive). In the case of `CC(C)Oc1ccc(C2C(C(=O)c3ccco3)=C(O)C(=O)N2CCCN(C)C)cc1` (stereo not given), the inhibition was 0% (inactive). `Cc1cc(NS(=O)(=O)c2ccccc2)n(-c2ccccc2)n1`: the inhibition was 0% (inactive).

As for `CC(C(=O)N1CC2(C)CC1CC(C)(C)C2)N1C(=O)c2ccccc2C1=O` (stereo not given), the inhibition was 8% (inactive). As to `CCN(CC(=O)Nc1ccc2c(c1)CCC2)Cc1nc2ccccc2c(=O)[nH]1`, the inhibition is 4% (inactive). Take `COc1ccc(CC(=O)Nc2c3c(nn2-c2cccc(Cl)c2)CS(=O)(=O)C3)cc1`: the inhibition is 0% (inactive). As for `CCN(CC)c1ccc(NC(=O)c2cncc(Br)c2)cc1`, the inhibition is 0% (inactive).

Consider `O=C(OCc1cc2ccccc2[nH]c1=O)c1ccco1`, for which the inhibition was 0% (inactive). Regarding `O=C(Nc1ccccc1)N(Cc1cccnc1)Cc1ccco1`, the inhibition was 0% (inactive). Turning to `CCn1c(=N)n(CC(O)c2ccco2)c2ccccc21` (stereo not given), the inhibition is 0% (inactive). For the compound `CCCCCSc1nc2c(cnn2-c2ccccc2)c(=O)[nH]1`, the inhibition is 11% (inactive).

With `COc1ccc2c(c1)CCc1c(C(=O)N3CCCc4ccccc43)noc1-2`, the inhibition was 4% (inactive).

`COC(=O)C1=CN(C)C=C(C(=O)OC)C1c1ccc(O)c(OC)c1`: the inhibition is 0% (inactive). The same measure for `CCOC(=O)CSc1ncnc2c1cnn2-c1ccc(C)cc1`: 15% (inactive); for `COCCNC(=O)c1ccc(CS(=O)(=O)c2c(Cl)cccc2Cl)o1`: 0% (inactive). For the compound `COc1ccc(C)cc1-n1nnnc1SCC(=O)Nc1cc(C)on1`, the inhibition was 0% (inactive). On to `C=CCNc1nnc(SC2CC(=O)N(c3ccc(OC)cc3)C2=O)s1` (stereo not given), for which the inhibition is 0% (inactive). As for `O=C(CSc1nnc(NC(=O)C2CCC2)s1)NC1CC1`, the inhibition was 0% (inactive). The same measure for `CN(C)CCCOC(=O)CCc1ccccc1`: 0% (inactive). As to `O=C1c2ccccc2NC2CCCCCN12` (stereo not given), the inhibition was 0% (inactive). On to `Cc1nn(-c2ccccc2)c2c1C(O)n1c(nc3ccccc31)S2` (stereo not given), for which the inhibition was 2% (inactive). The same measure for `Cc1cc(NC(=O)C23CCC(C)(c4nc5cc(Cl)c(Cl)cc5nc42)C3(C)C)no1` (stereo not given): 0% (inactive). Turning to `COc1ccccc1-n1nnnc1SCc1ccccc1`, the inhibition is 3% (inactive). The result for `CCc1[nH]nc2c1C(c1ccncc1)C(C#N)=C(N)O2` (stereo not given) reads 4% (inactive). With `CN1CCN(c2ncnc3c2cnn3-c2ccc(Cl)cc2)CC1`, the inhibition is 1% (inactive). With `Cc1cc2c(cc(C(=O)NCc3cccnc3)n2Cc2ccc(Cl)cc2)o1`, the inhibition is 4% (inactive). As for `O=C1COc2ccc(C(=O)COC(=O)CCc3ccc(S(=O)(=O)N4CCOCC4)cc3)cc2N1`, the inhibition was 8% (inactive).

As to `CC(=O)Nc1c(C(=O)C2CC2)oc2ccccc12`, the inhibition was 3% (inactive). For the compound `CC(C)Cn1c(=O)c(C(=O)Nc2ccccc2S(N)(=O)=O)c(O)c2ccccc21`, the inhibition is 0% (inactive). With `CNC(=O)CN(C#N)c1nc(N(C)C)nc(N(C)C)n1`, the inhibition was 0% (inactive). `CCOC(=O)c1cc(-c2ccc(Cl)s2)nc2c1c(C)nn2C`: the inhibition was 0% (inactive).

In the case of `CC(C)NC(=O)CSCc1ccccc1Cl`, the inhibition was 13% (inactive). `C=CCOc1nc2c(c(=O)n(C)c(=O)n2C)n1C`: the inhibition was 0% (inactive). With `CCC(=O)NC1(C(F)(F)F)C(=O)NC(C)=C1C#N` (stereo not given), the inhibition was 6% (inactive). The result for `Cc1ccc2c(c1C)NC(C(=O)O)C1CC=CC21` (stereo not given) reads 0% (inactive).

As to `Cc1ccc(Cn2c(SCC(N)=O)nc3c2c(=O)n(C)c(=O)n3C)cc1`, the inhibition is 0% (inactive). The result for `CCCCC(=O)NCCc1ccc(S(N)(=O)=O)cc1` reads 0% (inactive).

Turning to `CCCNS(=O)(=O)c1ccc(OCC(=O)Nc2ccccc2F)cc1`, the inhibition is 0% (inactive). The same measure for `O=c1cc(NCc2ccccc2)nc2n1CCCS2`: 0% (inactive).
